From PubChem BioAssay (NCATS)
Inconclusive results are not listed. A number with no mark means an inactive call. Calls of active or inactive are those of the source. Calls come from the whole dose curve; as a rule, active = well fitted cell-killing curve with a large enough effect; inconclusive = small, poorly fitted or top-dose-only effect, or effect the other way; inactive = no such curve, though single readings can be large or run the other way.

Assay: Viability qHTS for spleen associated tyrosine kinase inhibitor (SYKi) naive MV4-11 cells (AID 1963823); note: nearly all actives have a fitted effect of over 40% in size
Conditions: MV4-11 AML viability, CellTiter-Glo luminescence, 72 h; series mostly up to 45 µM
How it was run: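 Cells: MV4-11, SYK inhibitor naive, 500 per well. Treatment: library compounds, 72 hr, 37 C, 5% CO2. Read-out: CellTiter-Glo luminescence after 10 min RT.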
Potency is the fitted concentration of half-maximal effect.

SMILES | Potency | viability (% of control)
CCC(C)(C#N)O[C@@H]1O[C@H](CO)[C@@H](O)[C@H](O)[C@H]1O (stereo partly specified) | inactive | 
CCC(C)/C=C(C)/C=C/C1=CC2=C(Cl)C(=O)C(C)(OC(C)=O)C(=O)C2=CO1 (stereo unspecified) | inactive | 
C=C1[C@@]23C(=O)O[C@H](C)[C@]24O[C@@]2(C(=C)[C@]5(C=CC(=O)OC5(C)C)CC[C@]32C)[C@H](O)[C@@]1(C)OC4=O | inactive | 
CO[C@H]1C[C@H](O[C@H]2CC[C@]3(C=O)[C@H]4CC[C@]5(C)[C@@H](C6=CC(=O)OC6)CC[C@]5(O)[C@@H]4CC[C@]3(O)C2)O[C@H](C)[C@H]1O | 63.2 nM (active) | 
COC[C@@H]1OC(=O)c2coc3c2[C@]1(C)C1=C(C3=O)[C@H]2CC[C@H](O)[C@@]2(C)C[C@@H]1OC(C)=O | 8200 nM (active) | 
CO[C@H]1C[C@H](O[C@H]2CC[C@]3(CO)[C@H]4CC[C@]5(C)[C@@H](C6=CC(=O)OC6)CC[C@]5(O)[C@@H]4CC[C@]3(O)C2)O[C@H](C)[C@H]1O | 100 nM (active) | 
COC1CC(O[C@H]2CC[C@]3(C)C4CC[C@]5(C)[C@@H](C6=CC(=O)OC6)[C@@H](OC(C)=O)C[C@]5(O)C4CC[C@@H]3C2)OC(C)C1O (stereo partly specified) | 252 nM (active) | 
CC(C)C(=O)O[C@H]1[C@@H]2[C@H](C)C(=O)O[C@@H]2C[C@@H](C)[C@@H]2C=CC(=O)[C@]21C | 3600 nM (active) | 
CC[C@@H](C)[C@H]1C(=O)O[C@H](C(C)C)C(=O)N(C)[C@@H]([C@@H](C)CC)C(=O)O[C@H](C(C)C)C(=O)N(C)[C@@H]([C@H](C)CC)C(=O)O[C@H](C(C)C)C(=O)N1C | 1220 nM (active) | 
CCC1NC(=O)C2C(Cl)C(Cl)CN2C(=O)C(C(C)O)NC(=O)CC(c2ccccc2)NC(=O)C(CO)NC1=O (stereo unspecified) | inactive | 
CC1=CC(=O)[C@@H](O)[C@@]2(C)C1C[C@H]1OC(=O)[C@H](O)[C@@]3(O)[C@@H](C)[C@@H](O)[C@H](O)C2[C@@]13C (stereo partly specified) | 2020 nM (active) | 
COC[C@]12CN(C)C3C4[C@H](OC)[C@H]1C3(C(OC)C[C@H]2O)[C@H]1C[C@@]2(O)[C@H](OC(=O)c3ccccc3)[C@@H]1[C@]4(O)[C@@H](O)[C@@H]2OC (stereo partly specified) | inactive | 
CC1=C[C@H]2O[C@@H]3[C@H](O)[C@@H](O)[C@](C)([C@@]2(CO)C[C@@H]1O)[C@]31CO1 | 820 nM (active) | 
COC1C=CC23c4cc5c(cc4COC2(O)CN(C)C3C1)OCO5 (stereo unspecified) | inactive | 
C/C=C(\C)C(O)C(C)/C=C(C)/C=C/C/C(C)=C/Cc1nc(OC)c(OC)c(O[C@@H]2O[C@@H](C)[C@H](O)[C@@H](O)[C@H]2O)c1C (stereo partly specified) | 100 nM (active) | 
C[C@H]1CCC[C@H](O)CCC/C=C/c2cc(O)cc(O)c2C(=O)O1 | 7310 nM (active) | 
CC1=CC2/C=C(\C)CCC(O)C(O)/C=C/C(=O)OC23C(=O)NC(CC(C)C)C3C1C (stereo unspecified) | 7960 nM (active) | 
COC1C(O)C(OC2CCC3(C=O)C(CCC4C3CCC3(C)C(C5=CC(=O)OC5)CCC43O)C2)OC(C)C1OC1OC(CO)C(O)C(O)C1O (stereo unspecified) | 153 nM (active) | 
C/C=C(\C)C(=O)OC1CC2C(CC=C3CC(OC4CC(OC)C(OC5CC(OC)C(OC6OC(C)C(OC7OC(CO)C(O)C(O)C7O)C(OC)C6O)C(C)O5)C(C)O4)CCC32C)C2(O)CCC(C(C)=O)C12C (stereo unspecified) |  | 73.7% [at 9.25 µM]
C/C=C(\C)C(=O)OC1CC2C(C)(C)OC(=O)CC(OC(C)=O)C2(C)C2CC(OC(=O)C(C)C)C3(C)C(c4ccoc4)CC4OC43C12C (stereo unspecified) | inactive | 
C[C@@H]1C[C@@H](O)[C@]2(O)O[C@@H]3C[C@@]4(C=O)C(CC[C@@H]5C4CC[C@]4(C)[C@@](O)(C6=CC(=O)OC6)CC[C@]54O)C[C@H]3OC2O1 (stereo partly specified) | 796 nM (active) | 
CC(C)(C)c1cc(C(C)(C)C)c2c(c1)C(O)(C(F)(F)F)C(=O)O2 (stereo unspecified) | inactive | 
O=C(N[C@@H](COc1ccc2[nH]c(=O)[nH]c2c1)c1ccccc1)c1cccn(Cc2ccc(F)c(F)c2)c1=O | 11600 nM (active) | 
C=C1C[C@]2(O)[C@@]3(C)CCC(=O)C(C)(C)C3=C(O)C(=O)[C@@]2(C)[C@@H]2C(=O)O[C@@](C)(C(=O)OC)C(=O)[C@@]12C | inactive | 
CCC1C2CC3C4N(C)c5ccccc5C45CC(C2C5O)N3C1O (stereo unspecified) | inactive | 
CO[C@H]1[C@H](O)[C@H](O[C@H]2CC[C@]3(C)C4CC[C@]5(C)[C@H](C6=CC(=O)OC6)CC[C@]5(O)C4CC[C@@H]3C2)O[C@@H](C)[C@@H]1O (stereo partly specified) | 25.2 nM (active) | 
